Data as given in PubChem BioAssay AID488807 (Broad Institute, 2010).
Measured potencies and affinities stand elsewhere. Inconclusive results are not listed. Active and inactive are the calls of the source. No rule for the calls is given here.

Test: growth inhibition of resistant C. albicans, dose response, CaCi-8, fluconazole, Alamar Blue, dry powder (AID 488807)
Conditions: C. albicans CaCi-8 + fluconazole, 48 h; series mostly up to 26 µM; activity change, negative = inhibition: at the top concentration

SMILES | activity change, negative = inhibition
CCCNC(=O)Cn1nc(-c2ccccc2)c2cc(Cl)ccc21 | 77.3% (inactive)
Cc1nn(S(C)(=O)=O)c2ccccc12 | -59% (inactive)
O=C(Cn1nc(-c2ccccc2)c2cc(Cl)ccc21)N1CCOCC1 | -27.7% (inactive)
O=C(O)c1nn(Cc2ccc(Cl)cc2)c2ccccc12 | 26.9% (inactive)
O=C(Cn1nc(-c2ccccc2)c2ccccc21)N1CCc2ccccc2C1 | -18.9% (inactive)
O=C(Cn1c2ccccc2c2nc3n(c(=O)c21)CCCS3)c1ccc(F)cc1 | -16.2% (inactive)
CCCNC(=O)Cn1nc(-c2ccccc2)c2ccccc21 | 101% (inactive)
COc1ccc2c(c1)c1nc3n(c(=O)c1n2CC(=O)N1CCC(C)CC1)CCS3 | 13% [at 2.6 µM] (inactive)
c1ccc(-c2n[nH]c3ccccc23)cc1 | 66.6% (inactive)
CCOC(=O)c1c2ccccc2nn1Cc1ccc(Cl)cc1 | 62.6% (inactive)
COc1ccc2c(c1)c1nc3n(c(=O)c1n2CC(=O)N1CCC(Cc2ccccc2)CC1)CCS3 | 8.79% (inactive)
O=C(Cn1nc(-c2ccccc2)c2ccccc21)NCc1ccc(Cl)cc1 | 8.2% (inactive)
O=C(c1ccc(Cl)cc1)N1CCN(c2cc(C(F)(F)F)nc3ccccc23)CC1 | -34.6% (inactive)
CCOC(=O)c1nn(Cc2ccc(Cl)cc2)c2ccccc12 | 10.8% (inactive)
COc1ccc(OC)c2c(C)cc(N3CCN(C(=O)c4ccc(Cl)cc4)CC3)nc12 | -9.04% (inactive)
O=C(Cn1c2ccccc2c2nc3n(c(=O)c21)CCS3)NCCc1ccc(Cl)cc1 | 8.23% (inactive)
O=S(=O)(c1ccc(Cl)cc1)N1CCN(c2ccnc3cc(Cl)ccc23)CC1 | 1.53% (inactive)
O=C(Cn1nc(C(=O)N2CCCCC2)c2ccccc21)N1CCOCC1 | 0.822% (inactive)
COC(=O)Cn1nc(C)c2ccccc21 | -0.346% (inactive)
